Screening data from PubChem BioAssay.
An excerpt weighted towards active compounds, which were near 27% of everything screened.
CYP2C9 inh: blocks human cytochrome P450 2C9; CYP2C9 Supersomes, luciferin-H conversion, luminescence; inhibition, % at 5 µM; hit rate 20% among 96,000; AID 777;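 active = blocking of liver enzyme CYP2C9 beyond about 50% at 5 µM, limit read from the data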
CYP2C19 inh: inhibitors of human CYP2C19; hit rate 21% among 96,000; CYP2C19 Supersomes, luciferin-H EGE luminescence, 30 min; P33261; inhibition, % at 5 µM; AID 778;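 active = CYP2C19 inhibition above a set limit at 5 µM in the primary screen, cut at about 50% in these data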;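 also: plate controls were negative control wells for no effect and 2.5 mM tranylcypromine positive control for full effect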
Target sequence (P33261 whole entry, looked up): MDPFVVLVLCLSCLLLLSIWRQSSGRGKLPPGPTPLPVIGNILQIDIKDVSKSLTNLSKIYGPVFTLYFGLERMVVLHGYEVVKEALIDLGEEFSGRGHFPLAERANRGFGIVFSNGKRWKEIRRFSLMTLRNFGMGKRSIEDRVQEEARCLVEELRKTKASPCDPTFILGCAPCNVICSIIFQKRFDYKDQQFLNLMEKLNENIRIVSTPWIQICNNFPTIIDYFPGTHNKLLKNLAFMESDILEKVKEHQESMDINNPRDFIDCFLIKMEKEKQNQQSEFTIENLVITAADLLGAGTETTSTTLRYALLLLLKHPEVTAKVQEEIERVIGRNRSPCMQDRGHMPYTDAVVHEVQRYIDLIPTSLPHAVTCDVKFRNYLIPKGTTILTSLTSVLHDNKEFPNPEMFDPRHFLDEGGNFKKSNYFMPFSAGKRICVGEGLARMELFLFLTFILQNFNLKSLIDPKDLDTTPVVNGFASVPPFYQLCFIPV
CYP2C9 act: CYP2C9 (human) activation; recombinant CYP2C9, luciferin-H conversion, luminescence; hits give high values; factor 1 = untreated enzyme, 0 = blocked; activation factor at 5 µM; hit rate 1.4% among 96,000; AID 1024;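 active = activation factor of 2 or more for CYP2C9 at a 5 µM dose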;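 also: 0 = sulfaphenazole-blocked wells and 1 = vehicle-only wells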
Cav32 inh: inhibitors of human Cav3.2 T-type calcium channel | O95180 | B-score at 10 µM | Cav3.2-expressing cells, Fluo-4 calcium fluorescence FDSS; hits give low values | hit rate 4% among 100,000 | AID 449739;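 active = single-dose well whose peak fluorescence ratio is a statistical outlier from its plate by either plate-standardised score or position-corrected B-score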
CYP2C19 act: increases human CYP2C19 enzyme activity. 96,000 tested, under 10 active. AID 1025. activation factor at 5 µM. P33261. recombinant CYP2C19, luciferin-H EGE luminescence; hits give high values; 0 = fully inhibited enzyme, 1 = untreated enzyme;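 active = activation factor of at least 2 at 5 µM in the primary screen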;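 also: 0 = wells with 2.5 mM tranylcypromine and 1 = vehicle-only wells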
Numbers without * were called inactive; . = no result shown.

SMILES	CYP2C9 inh	CYP2C19 inh	CYP2C9 act	Cav32 inh	CYP2C19 act
O=C(CSc1n[nH]c(-c2cccs2)n1)NCc1ccc2c(c1)OCO2	97*	85*	0	1.6	0.1
Cc1ccc2[nH]c(=O)c(CN(CC3CCCO3)S(=O)(=O)c3cccc4nsnc34)cc2c1 (stereo not given)	91*	79*	0.1	-0.39	0.2
O=c1[nH][nH]c(C(F)(F)F)c1C=NCc1ccc(Cl)cc1	18	58*	0.8	-1.8	0.4
CCn1c(=O)n(CC)c2cc(S(=O)(=O)Nc3cc(C)cc(C)c3C#N)ccc21	80*	62*	0.2	1	0.4
CC1CCc2nn(CC(=O)NCCC3=CCCCC3)cc2C1 (stereo not given)	30	19	0.7	-1.3	0.8
N/C(=N\OC(=O)c1ccc(Cl)c(Cl)c1)c1ccccn1	-10	1	1.1	0.21	1
S=c1[nH]nc(COc2ccccc2)n1/N=C/c1ccc(Br)s1	12	45	0.9	.	0.6
CC(=O)Nc1ccc(S(=O)(=O)NCC(=O)OCC(=O)N2CCc3ccccc32)cc1	71*	12	0.3	1	0.9
Cc1ccc(Cl)cc1N1CCN(C(=O)CN2C(=O)c3cccc4cccc2c34)CC1	-103	22	2*	-0.53	0.8
NS(=O)(=O)c1ccc(NCc2ccccc2OCc2ccc(F)cc2)cc1	78*	31	0.2	-3.1	0.7
CC(=O)Nc1ccc(NC(=O)CN(C)CCC#N)cc1	-36	-17	1.4	-0.48	1.2
CC(=O)/C(C#N)=C1\NC(=O)C(Cc2ccccc2Cl)S1 (stereo not given)	.	.	.	-1.6	.
Brc1ccccc1-c1nnc2sc(Cc3ccccc3)nn12	62*	95*	0.4	-2	0
CCC(c1nnnn1Cc1ccc(F)cc1)N(CCCO)Cc1cc2cc3c(cc2[nH]c1=O)OCO3 (stereo not given)	12	55*	0.9	0.06	0.4
Cc1cccc(NC(=O)c2nc[nH]c2C(=O)N[C@@H](C)C(=O)OC(C)(C)C)c1	.	.	.	0.35	.
Cc1nc2ncnn2c(C)c1CCC(=O)N1CC(C)CC(C)C1 (stereo not given)	-6	5	1.1	0.13	0.9
CCOC(=O)C1=C(C)N(c2ccccc2)C(=O)C1CC(=O)O (stereo not given)	41	53*	0.6	-0.29	0.5
CC(C)(C)NC(=O)CN(Cc1cccnc1)C(=O)c1csnn1	10	28	0.9	-0.22	0.7
Cc1nn(C)c(Cl)c1NC(=O)OCc1ccccc1	-49	33	1.5	-0.99	0.7
C=C1CCN(c2ccc(C(=O)O)cc2[N+](=O)[O-])CC1	.	.	.	0.89	.
CCc1nc(NCc2cccnc2)c2oc3ccccc3c2n1	58*	92*	0.4	1.2	0.1
O=C(NCCCn1ccnc1)c1cc2c(s1)CCCCC2	73*	93*	0.3	0.26	0.1
Cc1ccccc1NC(=O)CN1C(=O)S/C(=C\c2cccn2-c2cccc(C(=O)O)c2)C1=O	75*	6	0.2	3.4	0.9
C=CCn1c(N2C(=O)CC(Cc3ccccc3)C2=O)nc2ccccc21 (stereo not given)	-3	79*	1	-2.2	0.2
CCC(=O)N1CCN(c2ccc(NC(=O)c3ccco3)cc2)CC1	-16	-2	1.2	-0.46	1
SMILES	CYP2C9 inh	CYP2C19 inh	CYP2C9 act	Cav32 inh	CYP2C19 act
CC1(c2nnc(Cc3ccccc3)o2)CC(c2cccnc2)=NO1 (stereo not given)	.	.	.	0.58	.
O=C(Cc1cccs1)NCc1ccccc1	3	41	1	0.99	0.6
Cc1ccc(C(=O)NCCCn2ccnc2)cc1[N+](=O)[O-]	82*	74*	0.2	0.93	0.3
C/C(=N\OC(=O)c1ccc(Cl)cc1)c1sc(-c2ccccc2)nc1C	-2	-1	1	.	1
COCC(C)NC(=O)CSc1nc(-c2ccccc2)c(-c2ccccc2)o1 (stereo not given)	50	59*	0.5	-2.4	0.4
O=C(O)CCC(=O)CCC(=O)c1ccccc1	-2	4	1	-0.072	1
Nc1c(-c2ccccc2)n[nH]c1-c1ccccc1	40	75*	0.6	0.31	0.3
CCCOC(=O)c1ccc(Oc2cn[nH]c2-c2ccc(OCC)cc2O)cc1	100*	88*	0	0.61	0.1
